From PubChem BioAssay AID1671202 (University of Kansas High Throughput Screening Laboratory, 2021)
Screen size: about 190,000 compounds; about 6,900 (3.6%) were called active. Rule as the data show it: active = inhibition above about 50%; inactive = the rest. Only a selection was taken, and actives are over-represented in it overall.

target: Huntingtin (Homo sapiens) (UniProt P42858); experiment: mutant huntingtin-calmodulin interaction inhibitors – biochemical, AlphaScreen, primary screen (AID 1671202); settings: AlphaScreen His-mHTT/GST-CaM binding, luminescence; at 15 µM, active compounds read high;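 as to inhibition: 0% = both proteins with DMSO and 100% = one protein alone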
Sequence (P42858 whole entry, looked up, stated change not applied): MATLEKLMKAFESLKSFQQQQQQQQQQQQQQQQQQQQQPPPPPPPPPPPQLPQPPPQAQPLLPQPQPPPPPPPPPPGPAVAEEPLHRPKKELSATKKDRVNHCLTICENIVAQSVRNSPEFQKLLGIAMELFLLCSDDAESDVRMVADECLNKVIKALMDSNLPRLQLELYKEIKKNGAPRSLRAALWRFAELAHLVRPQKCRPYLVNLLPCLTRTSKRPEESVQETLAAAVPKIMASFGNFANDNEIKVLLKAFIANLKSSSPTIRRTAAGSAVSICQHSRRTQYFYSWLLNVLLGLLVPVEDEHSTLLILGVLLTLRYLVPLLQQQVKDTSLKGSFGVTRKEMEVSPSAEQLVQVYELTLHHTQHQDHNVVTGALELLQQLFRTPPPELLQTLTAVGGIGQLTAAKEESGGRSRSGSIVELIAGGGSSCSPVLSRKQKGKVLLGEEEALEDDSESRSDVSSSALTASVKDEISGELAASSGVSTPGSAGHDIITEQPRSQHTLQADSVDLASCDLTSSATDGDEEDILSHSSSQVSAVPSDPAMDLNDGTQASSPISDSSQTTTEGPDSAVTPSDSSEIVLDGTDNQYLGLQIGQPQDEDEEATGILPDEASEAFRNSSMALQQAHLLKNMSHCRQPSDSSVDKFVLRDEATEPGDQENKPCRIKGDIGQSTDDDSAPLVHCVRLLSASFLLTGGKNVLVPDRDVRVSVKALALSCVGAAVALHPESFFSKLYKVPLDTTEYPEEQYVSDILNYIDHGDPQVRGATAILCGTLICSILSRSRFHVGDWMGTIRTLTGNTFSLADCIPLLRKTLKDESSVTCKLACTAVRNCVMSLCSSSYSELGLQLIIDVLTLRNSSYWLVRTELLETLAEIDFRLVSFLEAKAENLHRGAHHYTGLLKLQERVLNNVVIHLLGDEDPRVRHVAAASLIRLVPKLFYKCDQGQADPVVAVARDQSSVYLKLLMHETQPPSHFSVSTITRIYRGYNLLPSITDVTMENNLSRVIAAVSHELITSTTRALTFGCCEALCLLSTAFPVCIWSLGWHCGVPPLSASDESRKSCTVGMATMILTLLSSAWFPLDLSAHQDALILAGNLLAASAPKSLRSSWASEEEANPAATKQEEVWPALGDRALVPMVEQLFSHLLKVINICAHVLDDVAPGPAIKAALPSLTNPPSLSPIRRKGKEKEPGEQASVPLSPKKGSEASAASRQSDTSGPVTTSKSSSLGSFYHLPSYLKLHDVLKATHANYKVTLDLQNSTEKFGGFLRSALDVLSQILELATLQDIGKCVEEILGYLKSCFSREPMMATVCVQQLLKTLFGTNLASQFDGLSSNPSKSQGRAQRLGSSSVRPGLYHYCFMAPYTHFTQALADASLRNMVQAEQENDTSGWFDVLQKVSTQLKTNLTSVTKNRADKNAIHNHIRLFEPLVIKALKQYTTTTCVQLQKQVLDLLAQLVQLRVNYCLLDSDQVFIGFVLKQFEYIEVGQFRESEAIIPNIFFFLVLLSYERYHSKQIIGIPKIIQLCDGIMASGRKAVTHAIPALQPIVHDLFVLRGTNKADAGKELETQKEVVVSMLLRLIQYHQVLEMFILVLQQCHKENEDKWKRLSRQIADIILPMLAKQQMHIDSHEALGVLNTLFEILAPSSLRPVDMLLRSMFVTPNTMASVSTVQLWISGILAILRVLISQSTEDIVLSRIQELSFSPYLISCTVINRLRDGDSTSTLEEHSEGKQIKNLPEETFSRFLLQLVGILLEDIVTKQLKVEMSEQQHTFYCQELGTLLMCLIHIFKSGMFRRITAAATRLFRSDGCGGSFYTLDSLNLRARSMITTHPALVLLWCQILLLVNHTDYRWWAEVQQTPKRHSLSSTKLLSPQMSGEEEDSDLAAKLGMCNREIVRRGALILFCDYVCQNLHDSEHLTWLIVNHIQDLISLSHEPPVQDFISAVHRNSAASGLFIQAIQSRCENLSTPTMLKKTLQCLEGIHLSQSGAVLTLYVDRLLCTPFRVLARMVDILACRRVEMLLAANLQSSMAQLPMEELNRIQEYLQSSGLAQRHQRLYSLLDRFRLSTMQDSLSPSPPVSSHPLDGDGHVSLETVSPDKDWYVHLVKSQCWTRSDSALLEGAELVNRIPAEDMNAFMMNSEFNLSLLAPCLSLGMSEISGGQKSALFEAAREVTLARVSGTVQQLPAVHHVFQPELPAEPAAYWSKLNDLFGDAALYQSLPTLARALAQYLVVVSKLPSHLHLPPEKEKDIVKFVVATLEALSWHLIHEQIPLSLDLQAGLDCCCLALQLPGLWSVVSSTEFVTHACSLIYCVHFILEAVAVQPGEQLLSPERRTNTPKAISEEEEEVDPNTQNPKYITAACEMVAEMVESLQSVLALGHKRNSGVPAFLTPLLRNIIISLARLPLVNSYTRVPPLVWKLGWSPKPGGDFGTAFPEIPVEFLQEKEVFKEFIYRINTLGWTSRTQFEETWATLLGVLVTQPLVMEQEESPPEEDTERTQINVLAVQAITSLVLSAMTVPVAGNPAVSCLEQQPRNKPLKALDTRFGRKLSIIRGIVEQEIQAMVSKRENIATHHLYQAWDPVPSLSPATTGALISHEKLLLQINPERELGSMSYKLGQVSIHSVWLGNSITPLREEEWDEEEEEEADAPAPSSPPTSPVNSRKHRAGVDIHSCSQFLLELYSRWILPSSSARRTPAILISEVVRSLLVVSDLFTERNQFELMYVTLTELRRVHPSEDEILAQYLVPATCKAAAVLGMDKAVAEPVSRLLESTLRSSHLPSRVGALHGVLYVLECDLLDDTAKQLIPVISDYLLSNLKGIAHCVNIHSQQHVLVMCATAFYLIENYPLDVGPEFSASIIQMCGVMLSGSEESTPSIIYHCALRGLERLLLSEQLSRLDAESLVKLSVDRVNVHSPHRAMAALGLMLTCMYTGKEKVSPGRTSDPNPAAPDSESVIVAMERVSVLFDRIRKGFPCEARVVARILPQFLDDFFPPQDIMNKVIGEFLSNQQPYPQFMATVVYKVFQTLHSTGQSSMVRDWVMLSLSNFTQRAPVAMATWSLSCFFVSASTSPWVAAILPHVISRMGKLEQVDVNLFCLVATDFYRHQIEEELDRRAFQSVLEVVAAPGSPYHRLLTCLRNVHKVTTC

**Q.** For `COc1ccc(C(=O)C=Cc2ccc(C)cc2)c(OC(=O)c2ccco2)c1`, which inhibition is on record?
**A.** 17% (inactive)

**Q.** `COc1cc(SC#N)ccc1N=Cc1c(C)[nH]n(-c2ccc(Br)cc2)c1=O` was tested. Which inhibition did it give?
**A.** 2% (inactive)

**Q.** For `N=C1S/C(=C\c2ccc(N3CCOCC3)cc2)C(=O)N1c1ccccc1Cl`, which inhibition is on record?
**A.** 39% (inactive)

**Q.** How did the inhibition turn out when `COc1ccc(C2=NN3COc4ccc(Cl)cc4C3C2)cc1` (stereo unspecified) was run?
**A.** 27% (inactive)

**Q.** `O=C1C=CC(=NOC(=O)/C=C/c2ccccc2)C=C1` was tested. Which inhibition did it give?
**A.** 100% (active)

**Q.** With `CCCc1cc2c(=O)c(-c3ccc4c(c3)OCO4)c(CC)oc2cc1OC(=O)CC` as the compound, how does the inhibition read?
**A.** -12.9% (inactive)

**Q.** With `CNC(=O)c1c(NC(=O)c2ccc(Br)s2)sc(C)c1C` as the compound, how does the inhibition read?
**A.** -10.4% (inactive)

**Q.** How did the inhibition turn out when `CCCNC(=O)C1CCN(Cc2cn(C)c3ccc(Cl)cc23)CC1` was run?
**A.** -7.24% (inactive)

**Q.** `COCCN=C1Nc2ccccc2NC12CCCN(C(=O)CSc1ccccc1)C2` (stereo unspecified) was tested. Which inhibition did it give?
**A.** 76.2% (active)

**Q.** `COc1ccc(CCCN)cc1OC` was tested. Which inhibition did it give?
**A.** -2.8% (inactive)

**Q.** With `O=C(CSc1ccccn1)c1ccc(Br)cc1` as the compound, how does the inhibition read?
**A.** -42.4% (inactive)

**Q.** `CN1CCN(C(=O)c2cc3c(=O)n(C)ccc3n2C)CC1` was tested. Which inhibition did it give?
**A.** -9.9% (inactive)

**Q.** For `Cn1cccc1/C=N/NC(=O)CCCCCCC(=O)N/N=C/c1cccn1C`, which inhibition is on record?
**A.** inactive

**Q.** How did the inhibition turn out when `Cn1c(=O)c2c(-c3ccccc3)n(-c3cccc([N+](=O)[O-])c3)cc2n(C)c1=O` was run?
**A.** 38% (inactive)

**Q.** For `COc1cc(Nc2ncc3c(n2)CCN(Cc2cc(OC)ccc2OC)C3)cc(OC)c1`, which inhibition is on record?
**A.** 76.3% (active)

**Q.** Which inhibition does the source give for `COC(=O)C1CN(CCc2ccccc2)CCS(=O)(=O)N1Cc1ccc(F)cc1` (stereo unspecified) here?
**A.** 50.6% (active)

**Q.** For `COc1ccccc1CC(=O)N1CCCC2(C1)Nc1cccnc1NC2=NC1CCCC1` (stereo unspecified), which inhibition is on record?
**A.** 16.8% (inactive)

**Q.** With `COc1ccc(N2C(=O)C3CCCN3C2c2cc(OC)c(OC)cc2OC)cc1` (stereo unspecified) as the compound, how does the inhibition read?
**A.** -4.26% (inactive)

**Q.** `CNc1nccc(N2CCC(CC(=O)N3CCN(c4ccccc4)CC3)CC2)n1` was tested. Which inhibition did it give?
**A.** 13.2% (inactive)

**Q.** How did the inhibition turn out when `O=C1OC(c2ccccc2)=C/C1=C/c1cccn1-c1cccc([N+](=O)[O-])c1` was run?
**A.** 77% (active)

**Q.** `COc1cccc(N/C=C(\C#N)c2nc(-c3ccc(Cl)cc3)cs2)c1` was tested. Which inhibition did it give?
**A.** -2% (inactive)

**Q.** With `O=C1CCN(Cc2ccc([N+](=O)[O-])cc2)CCN1[C@H](CO)Cc1ccccc1` as the compound, how does the inhibition read?
**A.** 6.4% (inactive)

**Q.** Which inhibition does the source give for `CN1CCCN(C(=O)C2COC3(CCCCC3)N2C(=O)c2ccccc2)CC1` (stereo unspecified) here?
**A.** 1.3% (inactive)

**Q.** Which inhibition does the source give for `OCCCc1nc2n(n1)C(c1ccco1)C=C(c1ccc(Br)cc1)N2` (stereo unspecified) here?
**A.** 34% (inactive)

**Q.** Which inhibition does the source give for `CCOc1ccc(-n2nc(C(=O)Nc3ccc(F)cc3)c3ccccc3c2=O)cc1` here?
**A.** -5% (inactive)

**Q.** With `COc1ccc(C2C3C(=O)N(c4ccc([N+](=O)[O-])cc4)C(=O)C3N3CCCN23)cc1` (stereo unspecified) as the compound, how does the inhibition read?
**A.** -1% (inactive)

**Q.** For `O=C(O)C1CCCCC1C(=O)Nc1nnc(-c2cccs2)s1` (stereo unspecified), which inhibition is on record?
**A.** -1.3% (inactive)

**Q.** `COc1cc(CNc2cc(C)cc(C)c2)c([N+](=O)[O-])cc1OC` was tested. Which inhibition did it give?
**A.** 75% (active)

**Q.** How did the inhibition turn out when `CCOc1ccccc1C(=O)NCc1ccc2c(c1)cc(C)n2C` was run?
**A.** 38.2% (inactive)

**Q.** How did the inhibition turn out when `O=C1CC(c2cccs2)CC2=C1C(c1cccc(Cl)c1)Nc1ccccc1N2` (stereo unspecified) was run?
**A.** 26% (inactive)

**Q.** For `O=C1c2ccccc2C(=O)N1CN(C(=O)c1ccc([N+](=O)[O-])cc1)c1ccc(F)cc1`, which inhibition is on record?
**A.** 1% (inactive)

**Q.** With `Cn1nc(-c2nc(Cc3ccccc3)no2)c2c1CCN(C(=O)c1ccccc1Cl)C2` as the compound, how does the inhibition read?
**A.** 6.74% (inactive)

**Q.** With `COCC(=O)N1CCCC(c2ccnc(-c3ccccc3)n2)C1` (stereo unspecified) as the compound, how does the inhibition read?
**A.** -3.3% (inactive)

**Q.** Which inhibition does the source give for `CC(C)N1COc2ccc3c(=O)c(-c4ccccc4)coc3c2C1` here?
**A.** -2.5% (inactive)

**Q.** With `Nc1ncnc(NCc2cccc(Cl)c2)c1[N+](=O)[O-]` as the compound, how does the inhibition read?
**A.** 3% (inactive)

**Q.** `O=C(c1cccs1)N1CCN(c2cc(-c3cccnc3)[nH]n2)CC1` was tested. Which inhibition did it give?
**A.** -4.79% (inactive)

**Q.** Which inhibition does the source give for `O=C1NC(=O)/C(=C/c2ccc(-c3ccc([N+](=O)[O-])cc3)o2)S1` here?
**A.** 3% (inactive)

**Q.** `Cc1nc(-c2ccccc2)oc1CC(=O)NCCN1CCCCCC1` was tested. Which inhibition did it give?
**A.** 100% (active)

**Q.** With `O=C1C(Nc2cccc(Cl)c2)=C(N2CCOCC2)C(=O)c2ccccc21` as the compound, how does the inhibition read?
**A.** 59% (active)

**Q.** How did the inhibition turn out when `O=C(NCCn1ncccc1=O)c1cc(C2CC2)on1` was run?
**A.** -8.3% (inactive)

**Q.** With `CC1(C)C2CCC1(C)C(OCC(O)CN1CCOCC1)C2` (stereo unspecified) as the compound, how does the inhibition read?
**A.** 2.6% (inactive)

**Q.** With `C=CCSC1=C(C#N)C(c2ccco2)C(C(=O)Nc2ccccc2OC)=C(C)N1` (stereo unspecified) as the compound, how does the inhibition read?
**A.** 8% (inactive)

**Q.** With `COc1ccc2cc(-c3nnc(NC4CCCCC4)s3)c(=O)oc2c1` as the compound, how does the inhibition read?
**A.** -11% (inactive)

**Q.** For `Cn1cc(C(NS(=O)(=O)c2ccc(Cl)cc2)C(Cl)(Cl)Cl)c2ccccc21` (stereo unspecified), which inhibition is on record?
**A.** 77% (active)

**Q.** Which inhibition does the source give for `COc1ccc(-c2ccc(CN3C(CC(C)C)C(=O)N(Cc4cn(CC5CCCCC5)nn4)CCS3(=O)=O)cc2)cc1` (stereo unspecified) here?
**A.** 3.9% (inactive)

**Q.** `O=C1NN=C(c2ccccc2)/C1=C/c1ccc(-c2ccc(Cl)cc2)o1` was tested. Which inhibition did it give?
**A.** 61% (active)

**Q.** Which inhibition does the source give for `Fc1ccc(CSc2nnnn2-c2ccc3c(c2)OCO3)cc1` here?
**A.** -29% (inactive)

**Q.** With `CC(C)(C)C(=O)NC(n1cccnc1=O)C(Cl)(Cl)Cl` (stereo unspecified) as the compound, how does the inhibition read?
**A.** 2% (inactive)

**Q.** `COc1ccccc1CNC(=O)C1CCN(c2cncnc2N2CCN(C)CC2)CC1` was tested. Which inhibition did it give?
**A.** 5.19% (inactive)

**Q.** With `Cc1[nH]c2ccccc2c1C(NS(=O)(=O)c1ccccc1)C(Cl)(Cl)Cl` (stereo unspecified) as the compound, how does the inhibition read?
**A.** 30% (inactive)

**Q.** For `CCc1ccc(OCC(O)CN2CCN(c3ccccc3F)CC2)cc1` (stereo unspecified), which inhibition is on record?
**A.** -21.8% (inactive)

**Q.** With `COCCNC(=O)N1CCCC2(C1)Nc1ccccc1NC2=NCc1ccccc1` (stereo unspecified) as the compound, how does the inhibition read?
**A.** 97.7% (active)

**Q.** Which inhibition does the source give for `O=C(Nc1cccc(Cl)c1)Nc1c2c(nn1-c1ccccc1)CSC2` here?
**A.** 15.8% (inactive)

**Q.** With `COc1cccc(CN2COc3ccc4c(c3C2)OC(=Cc2cccnc2)C4=O)c1` as the compound, how does the inhibition read?
**A.** 3.4% (inactive)

**Q.** With `O=C1CC(c2ccc(Cl)cc2)CC2=C1C(c1ccsc1)Nc1ccccc1N2` (stereo unspecified) as the compound, how does the inhibition read?
**A.** 4% (inactive)

**Q.** Which inhibition does the source give for `O=S(=O)(c1ccc(Cl)cc1)N1CCSC1c1ccccc1Cl` (stereo unspecified) here?
**A.** -18% (inactive)

**Q.** With `CCc1ccccc1NC(=O)c1cc2n(n1)CCCN(Cc1ccc(F)cc1)C2=O` as the compound, how does the inhibition read?
**A.** -3.32% (inactive)

**Q.** How did the inhibition turn out when `Cc1ccccc1COc1cccc(/C=C2\C(=O)NN(c3ccccc3)C2=O)c1` was run?
**A.** 7% (inactive)

**Q.** With `Oc1c(C(Nc2ccccn2)c2ccncc2)ccc2cccnc12` (stereo unspecified) as the compound, how does the inhibition read?
**A.** 100% (active)

**Q.** Which inhibition does the source give for `Cc1ccccc1-n1cnc(C(=O)NCCC(C)C)n1` here?
**A.** -3% (inactive)

**Q.** For `Cc1ccc(C(=O)Nc2cc(-c3ccccn3)no2)cc1`, which inhibition is on record?
**A.** 1.2% (inactive)
